Assay [1] relates to Plasmodium falciparum Sir2 (PF13_0152, Sir2A). Kind of assay: Plasmodium falciparum Sir2A binding compounds – biochemical, small-molecule microarray, 635 nm fluorescence, primary screen (AID 1098).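 Note: score merges spot fluorescence intensity with its signal-to-noise ratio.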 Conditions: fluorescence 635 nm, higher = more signal.
Assay [2] can be described thus: probe aDKK1 binding to arrayed compounds – biochemical, biotinylated probe, 635/667 nm fluorescence, primary screen (AID 1099).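 Note: score merges 667nm spot fluorescence with signal to noise across triplicate slides; reference of the scale not given here.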 Conditions: small-molecule microarray, higher = more signal.
Assay [3] is described as follows: probe aCHRDL2 binding to arrayed compounds – biochemical, biotinylated probe, 635/667 nm fluorescence, primary screen (AID 1100). Conditions: small-molecule microarray, higher = more signal.
Assay [4] can be described thus: change in splice reporter luminescence, either direction, cell-based, HEK293, spliceosome inhibition project, primary screen (AID 1101).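 Note: HEK293 cells carrying a splicing-competent luciferase reporter gene; test concentration not given here.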 The note with it: HEK293 splicing luciferase reporter, 24 h, higher = more signal, called active from +8 up or from −8 down. In general terms: In a reporter assay the amount or activity of a reporter protein is the signal.
Assay [5] addresses Fibroblast growth factor 10 (Homo sapiens) (UniProt O15520). Kind of assay: compounds binding fibroblast growth factor 10 – biochemical, small-molecule microarray, 635 nm fluorescence, primary screen (AID 1102). Conditions: FGF10 binding, fluorescence 635 nm, higher = more signal.
Assay [6] has as its system glycogen synthase kinase-3 (GSK3A per assay name; protocol says GSK3B). Kind of assay: compounds binding glycogen synthase kinase-3 – biochemical, small-molecule microarray, 635 nm fluorescence, GSK3A, primary screen (AID 1103). Note: the record names both GSK3A and GSK3B. Conditions: fluorescence 635 nm, higher = more signal.
Assay [7] deals with Epidermal growth factor receptor (Homo sapiens) (UniProt P00533). Kind of assay: compounds binding epidermal growth factor receptor – biochemical, small-molecule microarray, 635 nm fluorescence, primary screen (AID 1104).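 Note: score merges 667 nm emission intensity with spot signal to noise over triplicate slides.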 The note with it: EGFR binding, higher = more signal.
Assay [8] has as its target Follistatin-related protein 3 (Homo sapiens) (UniProt O95633). Briefly: compounds binding follistatin-related protein 3 – biochemical, small-molecule microarray, 635 nm fluorescence, primary screen (AID 1105).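 Note: score merges emission near 667 nm and signal to noise per printed spot across three slides.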 Conditions: FSTL3 binding, higher = more signal.
The target of assay [9] is Dickkopf-related protein 1 (Homo sapiens) (UniProt O94907). Briefly: small molecules binding DKK1 protein – biochemical, small-molecule microarray, 635 nm fluorescence scan, primary screen (AID 1106).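 Note: score merges emission near 667 nm with signal to noise over three replicate slides.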 The note with it: higher = more signal.
The subject of assay [10] is Inhibin beta A chain (activin A). Kind of assay: small molecules binding activin A – biochemical, small-molecule microarray, 635 nm fluorescence scan, primary screen (AID 1107).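 Note: mouse activin A protein probed at 4.33 µg/mL on printed slides; score merges bound-protein fluorescence near 667 nm with spot signal-to-noise.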 Conditions: INHBA, higher = more signal.

Active and inactive are the calls of the source.

Chain of Fibroblast growth factor 10 (Homo sapiens) (O15520 whole entry, looked up): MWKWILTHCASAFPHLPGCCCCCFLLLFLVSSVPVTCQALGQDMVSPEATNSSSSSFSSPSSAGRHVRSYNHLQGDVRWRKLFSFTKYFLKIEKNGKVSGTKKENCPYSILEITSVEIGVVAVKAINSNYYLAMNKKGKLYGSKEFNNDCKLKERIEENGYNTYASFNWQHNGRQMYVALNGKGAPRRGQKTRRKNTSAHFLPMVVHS
Chain of Epidermal growth factor receptor (Homo sapiens) (P00533 whole entry, looked up): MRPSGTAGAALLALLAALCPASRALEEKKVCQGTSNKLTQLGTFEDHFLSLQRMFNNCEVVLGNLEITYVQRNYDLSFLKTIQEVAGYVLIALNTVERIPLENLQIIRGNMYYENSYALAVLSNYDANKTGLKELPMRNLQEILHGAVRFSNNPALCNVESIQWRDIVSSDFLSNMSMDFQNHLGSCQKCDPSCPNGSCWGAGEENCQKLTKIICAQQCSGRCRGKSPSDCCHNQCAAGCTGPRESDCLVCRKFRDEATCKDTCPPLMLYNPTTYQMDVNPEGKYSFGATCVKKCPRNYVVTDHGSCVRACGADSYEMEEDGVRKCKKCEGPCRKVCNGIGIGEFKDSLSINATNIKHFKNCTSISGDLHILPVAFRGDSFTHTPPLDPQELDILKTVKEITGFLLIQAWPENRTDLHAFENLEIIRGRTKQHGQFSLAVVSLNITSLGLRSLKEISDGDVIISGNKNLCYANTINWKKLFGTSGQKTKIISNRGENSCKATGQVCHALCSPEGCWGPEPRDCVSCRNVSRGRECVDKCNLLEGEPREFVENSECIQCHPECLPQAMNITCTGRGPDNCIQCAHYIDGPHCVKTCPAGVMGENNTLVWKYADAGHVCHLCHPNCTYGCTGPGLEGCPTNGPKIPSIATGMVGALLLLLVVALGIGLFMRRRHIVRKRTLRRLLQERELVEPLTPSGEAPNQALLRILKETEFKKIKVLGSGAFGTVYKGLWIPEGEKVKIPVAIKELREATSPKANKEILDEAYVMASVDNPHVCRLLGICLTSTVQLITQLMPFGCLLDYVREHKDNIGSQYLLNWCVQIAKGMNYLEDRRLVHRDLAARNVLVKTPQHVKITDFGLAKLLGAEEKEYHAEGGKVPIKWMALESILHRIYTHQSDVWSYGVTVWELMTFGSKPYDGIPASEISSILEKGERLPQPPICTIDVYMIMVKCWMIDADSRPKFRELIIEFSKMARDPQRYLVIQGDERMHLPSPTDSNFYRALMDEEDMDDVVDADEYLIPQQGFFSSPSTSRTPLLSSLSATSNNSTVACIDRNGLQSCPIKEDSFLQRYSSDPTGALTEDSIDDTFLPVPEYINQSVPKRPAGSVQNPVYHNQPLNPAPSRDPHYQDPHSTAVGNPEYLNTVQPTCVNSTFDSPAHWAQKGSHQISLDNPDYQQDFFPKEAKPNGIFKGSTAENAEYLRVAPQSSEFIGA
Chain of Dickkopf-related protein 1 (Homo sapiens) (O94907 whole entry, looked up): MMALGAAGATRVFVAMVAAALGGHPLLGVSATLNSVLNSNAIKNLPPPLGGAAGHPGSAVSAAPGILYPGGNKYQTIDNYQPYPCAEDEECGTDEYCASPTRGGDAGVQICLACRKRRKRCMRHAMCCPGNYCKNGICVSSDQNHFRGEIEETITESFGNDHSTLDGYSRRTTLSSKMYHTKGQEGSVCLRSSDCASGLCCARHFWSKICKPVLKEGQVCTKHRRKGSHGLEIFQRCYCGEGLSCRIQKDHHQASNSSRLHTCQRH
Chain of Follistatin-related protein 3 (Homo sapiens) (O95633 whole entry, looked up): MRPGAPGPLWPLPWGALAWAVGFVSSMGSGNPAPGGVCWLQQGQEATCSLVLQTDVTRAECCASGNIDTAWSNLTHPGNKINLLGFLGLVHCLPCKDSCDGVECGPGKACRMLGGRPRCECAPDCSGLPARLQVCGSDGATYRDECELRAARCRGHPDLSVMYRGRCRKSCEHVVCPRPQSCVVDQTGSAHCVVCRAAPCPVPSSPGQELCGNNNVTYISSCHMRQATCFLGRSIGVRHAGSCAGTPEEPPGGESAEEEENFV

As for `CN(C)CCCCCCNC(=O)[C@@H]1C[C@@H]2C(=O)N[C@@H](CCCC[N+](C)(C)C)C(=O)N2[C@@H]1c1cccc(OCCO)c1`, the composite z-score in assay [1] is 0.512; in [2], 0.116; in assay [3], 0.474; in assay [5], -1.11; in [6] it was 0.218; in [7] it was -0.962. Also, the composite z-score is -0.714 in assay [8], -0.377 in assay [9] and -0.246 in assay [10]. Besides, in assay [4], the z-score was -1.52 (inactive).
On to `COC(=O)C1=CC(CCCO)=CC(c2ccc(CN3CCCC3)cc2)N(C)C=C1C(=O)OC` (stereo not given), for which the composite z-score is 1.65 in assay [1]; 0.629 in assay [2]; 0.549 in assay [3]; 0.883 in assay [5]; -0.302 in [6]; -0.138 in assay [7]. The figures for the composite z-score in assay [8], in assay [9] and in [10] were 0.345, -0.36 and 0.861, respectively. Moreover, in assay [4], the z-score is 0.657 (inactive).
In the case of `C=CCNC(=O)[C@@H]1[C@H]2C(=O)O[C@H](c3ccccc3)[C@H](c3ccccc3)N2[C@H](c2ccc(OCCO)cc2)[C@@]12C(=O)N(C(=O)OCCOC)c1ccccc12`, the composite z-score in assay [1] was 1.2; in [2] it was -0.144; in [3], 0.496; in [5], 1.28; in [6] it was 1.08; in assay [7] it was 0.459. Besides, the composite z-score in assay [8] is 1.03; in assay [9], 0.0392; in assay [10], 0.745. For the same compound, the z-score in assay [4] was 0.263 (inactive).
For `C=C(C(=O)CC[C@H](OC(=O)c1ccccc1-c1ccccc1C(=O)O)c1ccc(OCCO)cc1)C(C)C`, the composite z-score in assay [1] was 1.26; in [2], 0.157; in [3], 0.0371; in [5], 1.04; in assay [6], 0.114; in assay [7] it was -0.242. The composite z-score in assay [8] came to 0.0428; in assay [9] it was 0.339; in assay [10], 0.548. In addition, in [4], the z-score was -0.47 (inactive).
Turning to `C=C(C)C1CN([C@H](CO)c2ccccc2)C(=O)/C1=C\c1ccccc1` (stereo not given in full), the composite z-score was 0.719 in [1]; -0.316 in assay [2]; -0.492 in assay [3]; 0.716 in [5]; 0.22 in assay [6]; 0.0508 in assay [7]. Also, the values for the composite z-score in assay [8], in assay [9] and in assay [10] were 0.276, 0.48 and 1.29, respectively. The z-score in assay [4] was -0.921 (inactive).
`COCCOC(=O)N1C(=O)[C@@]2(c3cc(C#CCCO)ccc31)[C@H](c1ccc(O)cc1)N1[C@H](c3ccccc3)[C@H](c3ccccc3)OC(=O)[C@H]1[C@@H]2C(=O)NC[C@H](O)c1ccccc1`: the composite z-score is 1.16 in assay [1]; -0.0668 in [2]; -0.0755 in assay [3]; 0.758 in [5]; 0.733 in [6]; 0.0103 in assay [7]. The composite z-score in assay [8] is 0.491; in assay [9] it was 0.143; in assay [10], 0.48. Moreover, the z-score in [4] is 0.49 (inactive).
In the case of `Cc1ccc(S[C@]2(C(=O)NCC(C)C)CC(=O)N(C(C)C)[C@@H]2c2ccc(CO)cc2I)cc1`, the composite z-score was 0.115 in assay [1]; 0.669 in assay [2]; 1.28 in [3]; -0.679 in assay [5]; -1.03 in assay [6]; -0.941 in assay [7]. The composite z-score is -0.573 in assay [8], -0.7 in assay [9] and 0.256 in assay [10]. For the same compound, the z-score in [4] is -1.14 (inactive).
`O=C1OCCC/C=C\[C@H]2OC34C=CCN(Cc5ccccc5)C(=O)[C@H]3N(CCO)C(=O)[C@@H]4C12` (stereo not given in full): the composite z-score in [1] is 1.76; in assay [2] it was -0.214; in [3], 0.222; in assay [5], 0.049; in [6], 0.124; in [7], -0.71. Besides, the composite z-score was -0.579 in [8], -0.461 in assay [9] and 0.765 in [10]. Also, the z-score in assay [4] was -1.25 (inactive).
With `C=CCNC(=O)[C@@H]1[C@H]2C(=O)O[C@H](c3ccccc3)[C@H](c3ccccc3)N2[C@H](c2ccc(O)cc2)[C@@]12C(=O)Nc1ccc(C#CC3=CCCCC3)cc12`, the composite z-score was 1.6 in assay [1]; 0.582 in assay [2]; -0.228 in [3]; 1.24 in assay [5]; 0.887 in [6]; 0.494 in assay [7]. Also, the composite z-score in assay [8] came out at 0.79; in [9], 0.626; in [10], 0.406. For the same compound, the z-score in assay [4] was -0.258 (inactive).
Take `CCCCCN1CC=CC23O[C@@H]4/C=C\CCCOC(=O)C4[C@H]2C(=O)N(CCCCCO)[C@@H]3C1=O` (stereo not given in full): the composite z-score is 0.447 in assay [1]; -0.267 in [2]; 0.337 in [3]; -0.566 in assay [5]; -0.364 in [6]; -0.779 in assay [7]. Moreover, the results for the composite z-score in [8], in assay [9] and in assay [10] were -0.521, -0.833 and 0.468, respectively. For the same compound, the z-score in assay [4] is -0.831 (inactive).
As for `CCCNC(=O)[C@@]1(Sc2ccc(C)cc2)CC(=O)N(Cc2cc(C(F)(F)F)cc(C(F)(F)F)c2)[C@@H]1c1ccc(CO)cc1`, the composite z-score is -0.441 in assay [1]; -0.09 in assay [2]; 0.738 in assay [3]; 0.0468 in assay [5]; -0.365 in assay [6]; -0.738 in assay [7]. Also, the composite z-score is -0.888 in assay [8], -1.2 in [9] and 0.108 in [10]. Besides, the z-score in [4] was -1.58 (inactive).
Take `O=C(NC1CC1)[C@@H]1c2ccccc2C(=O)N(C2CCCCC2)[C@H]1c1ccc(CO)cc1`: the composite z-score in [1] is 0.891; in assay [2] it was 1.84; in [3] it was 0.989; in [5] it was 0.055; in assay [6] it was 0.286; in assay [7] it was 0.0989. Further, the composite z-score in assay [8] is 0.208; in assay [9], 0.139; in assay [10], -0.24. Moreover, the z-score in assay [4] was -0.496 (inactive).
Turning to `C=CCNC(=O)[C@@H]1[C@H]2C(=O)O[C@H](c3ccccc3)[C@H](c3ccccc3)N2[C@H](c2ccc(OCCO)cc2)[C@@]12C(=O)Nc1ccc(C#CC3=CCCCC3)cc12`, the composite z-score in [1] was 1.11; in [2], -0.297; in assay [3] it was -0.299; in [5] it was 1.17; in [6] it was 1.21; in assay [7], 0.39. The composite z-score in [8] is 0.882; in [9], 0.586; in [10], -0.621. In assay [4], the z-score is -0.384 (inactive).
For the compound `Cc1ccc(S[C@]2(C(=O)NCc3ccccc3)CC(=O)N(Cc3ccccc3Cl)[C@@H]2c2ccc(CO)cc2)cc1`, the composite z-score was 1.07 in assay [1]; 0.169 in [2]; 0.603 in assay [3]; -0.35 in [5]; 0.165 in assay [6]; -1.31 in assay [7]. For the same compound, the composite z-score in [8] was -0.648; in assay [9], -0.743; in assay [10] it was 0.0073. Besides, the z-score in assay [4] is -0.419 (inactive).
As for `O=C(O)C1=CC[C@H]2C(=O)N(c3ccccc3)C(=O)[C@@H]12`, the composite z-score was 0.767 in assay [1]; 0.45 in [2]; 0.682 in assay [3]; 0.855 in [5]; 1.04 in [6]; 0.325 in assay [7]. The composite z-score was 1.11 in assay [8], 0.0793 in assay [9] and 1.23 in assay [10]. Further, the z-score in assay [4] was 0.727 (inactive).
Consider `CC[C@@H](O[Si](C#C[Si](C(C)C)(C(C)C)C(C)C)(C(C)C)C(C)C)c1cn([C@H](C)c2ccccc2)nn1`, for which the composite z-score was 0.43 in assay [1]; 0.0317 in assay [2]; -0.328 in [3]; 0.403 in assay [5]; 0.136 in assay [6]; 0.533 in [7]. The composite z-score is 0.658 in [8], 0.432 in assay [9] and -0.142 in [10]. Besides, the z-score in assay [4] is 0.242 (inactive).
